# Sampled rows, rich in hits. Any-hit rate of the full collection: about 2.8%.
# TRPM1 prom inh – inhibitors of MITF-driven TRPM1 promoter in melanoma cells | inhibition, % at 12.5 µM | hit rate 0.83% among 330,000 | SK-MEL-5 TRPM1 promoter luciferase, 24 h;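 active = mean inhibition across replicates of 60% or more, whatever share of single replicates reaches that level; inconclusive = some that reach 60%, reason not given; inactive = mean inhibition across replicates below 60%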
# CF NFkB inh – inhibitors of cystic fibrosis induced NF-kB; KKLEB NF-kB-GFP reporter, PAF-induced, GFP fluorescence overnight; inhibition, % at 5 µM; hit rate 0.86% among 360,000;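 active = at least 50% inhibition at 5 µM, scaled per plate between neutral and stimulator controls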;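 note: PAF is a Pseudomonas aeruginosa culture filtrate used as stimulus; plate controls were PAF-stimulated DMSO wells for no effect and unstimulated DMSO wells for full effect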
# KKLEB cytotox – counter-screen for CF NF-kB inhibitors: cytotoxicity; hit rate 0.36% among 360,000; KKLEB CF airway cells viability, ATPlite luminescence, overnight; active compounds read low; cells stimulated with P. aeruginosa culture filtrate; AID 602141; activity change (cytotoxicity), % at 5 µM;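 active = corrected activity change at or below -50% at 5 µM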
# HIF-2a inh – HIF-2a inhibition; hit rate 0.72% among 360,000; AID 624352; 786-0 RCC cells HIF-2a reporter, luciferase luminescence, overnight; inhibition, % at 18.8 µM;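 active = inhibition of the luminescence signal of 40% or more relative to plate controls, in a single-dose primary screen at 18.75 µM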
# Shn3 3UTR inh – reduces Shn3 3'UTR luciferase signal in osteoblasts. AID 588674. inhibition, % at 12.5 µM. Clone20 osteoblast Shn3 3'UTR firefly luciferase, 24 h. hit rate 0.52% among 360,000;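 active = mean inhibition of at least 75% with every replicate also reaching 75%; inconclusive = mean inhibition at least 75% but some replicate below; inactive = mean inhibition below 75%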;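 note: 0% = median of neutral control wells and 100% = pilot-screen positive control compound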
# Peg3 promoter – inhibitors of Peg3 promoter. HeLa PEG-Prom luciferase reporter, luminescence, overnight. inhibition, % at 20 µM. hit rate 1.7% among 360,000. AID 588405;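 active = inhibition of at least 50% at 20 µM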
# Mdm2-MdmX confirm – Mdm2/MdmX (human) interaction inhibition, confirmed. shares compounds with HIF-2a inh. SaOS-2 split-luciferase Mdm2/MdmX complementation, luminescence. inhibition, % at 8 µM. hit rate 99% among 740;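 active = mean inhibition of the luminescence signal across two replicates at or above 26 percent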
# Target sequence (O15151 whole entry, looked up): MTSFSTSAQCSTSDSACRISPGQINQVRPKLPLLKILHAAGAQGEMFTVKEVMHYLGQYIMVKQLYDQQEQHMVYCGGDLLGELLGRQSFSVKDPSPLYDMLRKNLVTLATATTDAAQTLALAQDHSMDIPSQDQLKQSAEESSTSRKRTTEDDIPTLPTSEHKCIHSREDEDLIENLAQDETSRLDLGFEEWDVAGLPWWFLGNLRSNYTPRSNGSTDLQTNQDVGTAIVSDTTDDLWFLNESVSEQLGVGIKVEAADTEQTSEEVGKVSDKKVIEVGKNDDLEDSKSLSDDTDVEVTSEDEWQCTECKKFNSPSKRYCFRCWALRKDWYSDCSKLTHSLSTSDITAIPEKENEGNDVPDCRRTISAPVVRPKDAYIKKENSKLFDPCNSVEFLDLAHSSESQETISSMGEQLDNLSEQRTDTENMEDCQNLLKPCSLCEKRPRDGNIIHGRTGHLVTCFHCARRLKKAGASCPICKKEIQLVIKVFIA
# Target sequence (Q00987 whole entry, looked up): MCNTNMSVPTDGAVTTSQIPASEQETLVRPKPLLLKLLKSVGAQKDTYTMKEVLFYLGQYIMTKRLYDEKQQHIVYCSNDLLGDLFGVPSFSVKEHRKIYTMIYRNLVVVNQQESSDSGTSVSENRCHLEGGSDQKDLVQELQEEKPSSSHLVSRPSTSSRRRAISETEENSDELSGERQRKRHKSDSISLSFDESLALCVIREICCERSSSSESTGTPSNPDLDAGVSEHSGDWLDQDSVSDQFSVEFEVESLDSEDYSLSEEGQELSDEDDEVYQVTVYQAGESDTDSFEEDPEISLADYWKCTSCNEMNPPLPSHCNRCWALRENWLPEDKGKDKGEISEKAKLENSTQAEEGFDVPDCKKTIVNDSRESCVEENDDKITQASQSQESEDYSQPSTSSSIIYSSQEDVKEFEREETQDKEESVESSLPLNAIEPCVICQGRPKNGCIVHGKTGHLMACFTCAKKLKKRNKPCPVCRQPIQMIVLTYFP
# HIF-2a conf – confirmation of HIF-2a inhibitors. inhibition, % at 18.8 µM. shares compounds with HIF-2a inh. hit rate 56% among 1,800. 786-0 RCC cells, HIF-2a luciferase reporter luminescence, overnight;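 active = mean inhibition across four replicates of at least 40 percent at the single tested concentration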
# HIF-1a cs – HIF-1a inhibition counter-screen for HIF-2a hits. shares compounds with HIF-2a inh. MiaPaCa-2 HIF-1a luciferase reporter, desferoxamine, overnight. inhibition, % at 18.8 µM. hit rate 72% among 1,800;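 active = mean inhibition of the reporter signal across four replicates at the single tested dose of 50% or more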
# * = called active by the depositor; ? = inconclusive; . = no result given.
SMILES,TRPM1 prom inh,CF NFkB inh,KKLEB cytotox,HIF-2a inh,Shn3 3UTR inh,Peg3 promoter,HIF-2a conf,HIF-1a cs,others
CCn1c(/C=C/Nc2ccccc2)[n+](CC)c2cc(Cl)c(Cl)cc21,?,21.8,-34.3,68.3*,88.2*,103.7*,-3.3,87.8*,
CCN(CC)C(=O)[C@H]1C[C@H](CC(=O)NCc2ccco2)C(=O)N2CCc3c([nH]c4cc(-c5ccco5)ccc34)[C@]12C,-8.7,-4.2,6.7,3.1,27.3,10.4,.,.,
COc1ccccc1NC(=O)c1ccc(NC(=O)CSc2nc(N)cc(=O)[nH]2)cc1,1.4,15.3,16.5,-2.9,1.7,23.8,.,.,
CN(C(=O)c1cccc(NC(=O)Cc2ccc(NC(=O)C3CCCN(C(=O)CCc4ccccc4)C3)cc2)c1)C1CCCC1 (stereo not drawn),28.8,13.8,7.0,3.2,42.5,39.2,.,.,
COc1ccc(N/N=C(\C#N)C(=N)N2CCCCC2)cc1,-56.0,12.4,-7.5,-222.4,-31.0,-212.3,.,.,
COc1ccc(NC(=O)CN(C)C(=O)C2(c3ccccc3)CCCC2)cc1,40.1,-107.8,4.6,51.1*,36.8,45.4,32.5,15.1,
O=C(Cn1ncc(Cl)c(Cl)c1=O)N1CCN(S(=O)(=O)c2ccc3ccccc3c2)CC1,89.1*,81.8*,-68.1*,94.5*,9.5,105.6*,96.0*,105.3*,Mdm2-MdmX confirm=101.7*
Cc1cc(C)cc(NC(=O)C(OC(=O)c2sccc2C)c2ccccc2)c1 (stereo not drawn),3.6,2.9,-3.8,1.7,0.4,-4.5,.,.,
O=C(OC(C(=O)NC1CCCCC1)c1ccccc1F)c1ccco1 (stereo not drawn),3.4,-10.5,4.3,6.3,6.1,1.3,.,.,
Cc1ccc2nc(Cl)c(C3CC(c4ccco4)=NN3S(C)(=O)=O)cc2c1 (stereo not drawn),-2.5,0.2,0.6,-77.2,-18.6,-28.8,.,.,
CCCCCCCCCc1nc2sc3c(c2c(=O)n1NC(=O)c1ccccc1[N+](=O)[O-])CC(C)(C)OC3,11.3,43.5,-32.9,-0.7,9.0,31.3,.,.,
CCOC(=O)COc1ccc(S(=O)(=O)NCCC2=CCCCC2)cc1,-6.7,10.0,0.4,54.1*,-3.6,11.1,7.3,-0.6,
Cc1cc(N)c2cc(NC(=O)/C=C/c3ccccc3Cl)ccc2n1,99.9*,18.6,-30.5,96.3*,.,103.8*,95.4*,107.7*,Mdm2-MdmX confirm=103.0*
Nc1ccc2oc(-c3cc(Br)ccc3Cl)nc2c1,49.4,-26.2,16.8,61.4*,19.1,-55.3,89.7*,49.6,
CC(=O)Nc1cc(-c2cccc(C(=O)NCCN(C)C)c2)cn2c(-c3cccc(C(F)(F)F)c3)cnc12,.,-78.9,-29.5,94.9*,3.4,98.9*,0.8,104.7*,
O=C(O)CCSCC(=O)c1ccc2c(c1)OCCO2,14.2,20.5,2.3,57.5*,3.1,-24.4,64.2*,44.8,
O=C1c2ccccc2C(=O)c2c1ccc(C(=O)N1CCCCC1)c2NCCO,25.2,10.5,-10.7,-0.6,10.3,24.2,.,.,
CCOC(=O)CC(S(=O)(=O)c1ccccc1)S(=O)(=O)c1ccccc1,.,87.4*,-90.4*,75.6*,33.1,100.4*,10.6,1.5,
CCC(Oc1ccccc1)C(=O)Nc1nnc(C)s1 (stereo not drawn),2.0,-3.1,3.7,3.3,-34.0,11.9,.,.,
O=C(N/N=C/c1ccc([N+](=O)[O-])s1)c1ccccc1Br,90.3*,-14.8,1.0,69.6*,40.6,28.4,75.5*,91.4*,
CN(CC1COc2ccccc2O1)C(=O)c1ccc(Cl)c(S(=O)(=O)N2CCCCCC2)c1 (stereo not drawn),9.8,-9.4,5.7,10.1,5.7,16.9,.,.,
COc1ccc(Br)cc1/C=C/C(=O)c1ccc(NC(C)=O)cc1,82.0*,42.3,16.6,84.7*,96.9*,106.0*,64.1*,105.7*,
O=C(OCCCc1cc2ccccc2c(=O)o1)c1ccc2c(c1)OCO2,-3.2,-7.1,-0.4,-26.4,-18.3,-18.6,.,.,
CC(OC(=O)c1ccc(S(C)(=O)=O)c([N+](=O)[O-])c1)C(=O)NC1C2CC3CC(C2)CC1C3 (stereo not drawn),.,95.0*,-46.8,92.9*,98.1*,95.0*,87.5*,100.0*,
CCc1nc2ccc(C(=O)Nc3cc(-c4ccccc4)ccc3OC)cn2c1N(CCN(C)C)CC1CC1,.,-3.9,-20.5,82.4*,-2.7,98.2*,8.8,101.1*,
SMILES,TRPM1 prom inh,CF NFkB inh,KKLEB cytotox,HIF-2a inh,Shn3 3UTR inh,Peg3 promoter,HIF-2a conf,HIF-1a cs,others
CCC(Sc1nc2n[nH]c(C)c2c(=N)n1-c1ccc(C)c(Cl)c1)C(=O)N1CCOCC1 (stereo not drawn),-10.4,8.7,-15.8,40.6*,20.2,36.2,9.6,70.2*,
Fc1ccc(/C=C2\CCCC3=C2Nc2ncnn2C3c2ccc(F)cc2)cc1 (stereo not drawn),87.8*,79.6*,-44.4,86.1*,97.4*,91.3*,15.9,66.0*,
Cc1ccc(C)c(-c2nc3cc(N)ccc3o2)c1,20.1,-29.5,13.3,64.9*,20.4,-167.2,70.3*,28.5,
O=C(c1ccsc1)N1CCCC(N2CCOCC2)C1 (stereo not drawn),-2.9,0.0,2.0,11.5,-14.8,18.2,.,.,
C=CS(=O)(=O)N(Cc1ccccc1Br)[C@H](CO)Cc1ccccc1,17.0,44.7,-38.7,44.1*,-19.0,84.4*,35.1,70.1*,
Cn1c(/C=C/c2ccc(Br)cc2)c([N+](=O)[O-])c(=O)n(C)c1=O,36.7,31.6,29.1,92.0*,6.1,61.6*,55.3*,96.1*,
COc1ccc(Oc2c(Cl)cnn(-c3ccc(Cl)c(Cl)c3)c2=O)cc1,?,-19.5,2.7,83.9*,19.1,64.7*,8.5,104.1*,
O=C(c1ccccc1)c1c2c(cc3sc4ccccc4[n+]13)-c1cccc3cccc-2c13,85.5*,-29.0,-36.0,77.5*,78.4,100.9*,56.5*,98.2*,
COc1ccc2c(c1)/C(=C\c1cccc(/C=C3/C(=O)Nc4ccc(OC)cc43)n1)C(=O)N2,98.3*,83.3*,-7.2,89.6*,95.8*,106.8*,98.5*,106.5*,
[O-][n+]1onc2c1CCc1c-2nn(-c2ccccc2Cl)[n+]1[O-],6.8,0.5,-12.9,4.3,14.4,47.4,.,.,
Cc1ccccc1C(=O)N/N=C/c1ccc([N+](=O)[O-])s1,93.6*,-3.6,1.4,76.3*,-2.5,50.4*,89.7*,94.6*,
COc1ccc2cc1Oc1ccc(cc1)C[C@H]1c3cc(c(OC)cc3CCN1C)Oc1c(OC)c(OC)cc3c1[C@@H](C2)N(C)CC3,-11.9,6.3,18.7,7.4,-5.1,52.1*,.,.,Mdm2-MdmX confirm=100.2*
Cc1cc(N2C(=O)C(O)=C(C(=O)c3cc4ccccc4o3)C2c2cccc(Br)c2)no1 (stereo not drawn),3.2,-32.6,16.2,-10.3,3.1,15.1,.,.,
Cc1cccc(OCc2n(CC(=O)OC3CC(C)CCC3C(C)C)c3ccccc3[n+]2C)c1 (stereo not drawn),96.2*,68.7*,-56.6*,95.8*,6.5,102.8*,27.4,106.3*,Mdm2-MdmX confirm=102.5*
COc1cc(/C=C/[N+](=O)[O-])ccc1OC(=O)c1cc2ccccc2oc1=O,53.8,35.2,-4.0,61.0*,11.1,68.6*,34.4,38.2,
Cc1cc(C)c2c(-n3cccc3)c(C(=O)NNS(=O)(=O)c3ccc(Cl)cc3)sc2n1,-1.7,1.0,-6.5,16.7,-3.6,6.0,.,.,
C/C(=N\NC(=O)C1COc2ccccc2O1)c1ccc(C)o1 (stereo not drawn),6.0,4.3,-4.5,-7.2,-5.3,1.7,.,.,

# Screens as filed in PubChem BioAssay.
